Hits are enriched below; roughly 3.6% of the tested compounds scored in any of these assays.
mHTT CaM bind = inhibitors of human mutant huntingtin-calmodulin interaction | P42858 | AlphaScreen His-mHTT/GST-CaM binding, luminescence | inhibition, % at 15 µM | 3.6% of 190,000 active | AID 1671202;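 also: 0% = both proteins with DMSO and 100% = one protein alone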
Target sequence (P42858 whole entry, looked up, stated change not applied): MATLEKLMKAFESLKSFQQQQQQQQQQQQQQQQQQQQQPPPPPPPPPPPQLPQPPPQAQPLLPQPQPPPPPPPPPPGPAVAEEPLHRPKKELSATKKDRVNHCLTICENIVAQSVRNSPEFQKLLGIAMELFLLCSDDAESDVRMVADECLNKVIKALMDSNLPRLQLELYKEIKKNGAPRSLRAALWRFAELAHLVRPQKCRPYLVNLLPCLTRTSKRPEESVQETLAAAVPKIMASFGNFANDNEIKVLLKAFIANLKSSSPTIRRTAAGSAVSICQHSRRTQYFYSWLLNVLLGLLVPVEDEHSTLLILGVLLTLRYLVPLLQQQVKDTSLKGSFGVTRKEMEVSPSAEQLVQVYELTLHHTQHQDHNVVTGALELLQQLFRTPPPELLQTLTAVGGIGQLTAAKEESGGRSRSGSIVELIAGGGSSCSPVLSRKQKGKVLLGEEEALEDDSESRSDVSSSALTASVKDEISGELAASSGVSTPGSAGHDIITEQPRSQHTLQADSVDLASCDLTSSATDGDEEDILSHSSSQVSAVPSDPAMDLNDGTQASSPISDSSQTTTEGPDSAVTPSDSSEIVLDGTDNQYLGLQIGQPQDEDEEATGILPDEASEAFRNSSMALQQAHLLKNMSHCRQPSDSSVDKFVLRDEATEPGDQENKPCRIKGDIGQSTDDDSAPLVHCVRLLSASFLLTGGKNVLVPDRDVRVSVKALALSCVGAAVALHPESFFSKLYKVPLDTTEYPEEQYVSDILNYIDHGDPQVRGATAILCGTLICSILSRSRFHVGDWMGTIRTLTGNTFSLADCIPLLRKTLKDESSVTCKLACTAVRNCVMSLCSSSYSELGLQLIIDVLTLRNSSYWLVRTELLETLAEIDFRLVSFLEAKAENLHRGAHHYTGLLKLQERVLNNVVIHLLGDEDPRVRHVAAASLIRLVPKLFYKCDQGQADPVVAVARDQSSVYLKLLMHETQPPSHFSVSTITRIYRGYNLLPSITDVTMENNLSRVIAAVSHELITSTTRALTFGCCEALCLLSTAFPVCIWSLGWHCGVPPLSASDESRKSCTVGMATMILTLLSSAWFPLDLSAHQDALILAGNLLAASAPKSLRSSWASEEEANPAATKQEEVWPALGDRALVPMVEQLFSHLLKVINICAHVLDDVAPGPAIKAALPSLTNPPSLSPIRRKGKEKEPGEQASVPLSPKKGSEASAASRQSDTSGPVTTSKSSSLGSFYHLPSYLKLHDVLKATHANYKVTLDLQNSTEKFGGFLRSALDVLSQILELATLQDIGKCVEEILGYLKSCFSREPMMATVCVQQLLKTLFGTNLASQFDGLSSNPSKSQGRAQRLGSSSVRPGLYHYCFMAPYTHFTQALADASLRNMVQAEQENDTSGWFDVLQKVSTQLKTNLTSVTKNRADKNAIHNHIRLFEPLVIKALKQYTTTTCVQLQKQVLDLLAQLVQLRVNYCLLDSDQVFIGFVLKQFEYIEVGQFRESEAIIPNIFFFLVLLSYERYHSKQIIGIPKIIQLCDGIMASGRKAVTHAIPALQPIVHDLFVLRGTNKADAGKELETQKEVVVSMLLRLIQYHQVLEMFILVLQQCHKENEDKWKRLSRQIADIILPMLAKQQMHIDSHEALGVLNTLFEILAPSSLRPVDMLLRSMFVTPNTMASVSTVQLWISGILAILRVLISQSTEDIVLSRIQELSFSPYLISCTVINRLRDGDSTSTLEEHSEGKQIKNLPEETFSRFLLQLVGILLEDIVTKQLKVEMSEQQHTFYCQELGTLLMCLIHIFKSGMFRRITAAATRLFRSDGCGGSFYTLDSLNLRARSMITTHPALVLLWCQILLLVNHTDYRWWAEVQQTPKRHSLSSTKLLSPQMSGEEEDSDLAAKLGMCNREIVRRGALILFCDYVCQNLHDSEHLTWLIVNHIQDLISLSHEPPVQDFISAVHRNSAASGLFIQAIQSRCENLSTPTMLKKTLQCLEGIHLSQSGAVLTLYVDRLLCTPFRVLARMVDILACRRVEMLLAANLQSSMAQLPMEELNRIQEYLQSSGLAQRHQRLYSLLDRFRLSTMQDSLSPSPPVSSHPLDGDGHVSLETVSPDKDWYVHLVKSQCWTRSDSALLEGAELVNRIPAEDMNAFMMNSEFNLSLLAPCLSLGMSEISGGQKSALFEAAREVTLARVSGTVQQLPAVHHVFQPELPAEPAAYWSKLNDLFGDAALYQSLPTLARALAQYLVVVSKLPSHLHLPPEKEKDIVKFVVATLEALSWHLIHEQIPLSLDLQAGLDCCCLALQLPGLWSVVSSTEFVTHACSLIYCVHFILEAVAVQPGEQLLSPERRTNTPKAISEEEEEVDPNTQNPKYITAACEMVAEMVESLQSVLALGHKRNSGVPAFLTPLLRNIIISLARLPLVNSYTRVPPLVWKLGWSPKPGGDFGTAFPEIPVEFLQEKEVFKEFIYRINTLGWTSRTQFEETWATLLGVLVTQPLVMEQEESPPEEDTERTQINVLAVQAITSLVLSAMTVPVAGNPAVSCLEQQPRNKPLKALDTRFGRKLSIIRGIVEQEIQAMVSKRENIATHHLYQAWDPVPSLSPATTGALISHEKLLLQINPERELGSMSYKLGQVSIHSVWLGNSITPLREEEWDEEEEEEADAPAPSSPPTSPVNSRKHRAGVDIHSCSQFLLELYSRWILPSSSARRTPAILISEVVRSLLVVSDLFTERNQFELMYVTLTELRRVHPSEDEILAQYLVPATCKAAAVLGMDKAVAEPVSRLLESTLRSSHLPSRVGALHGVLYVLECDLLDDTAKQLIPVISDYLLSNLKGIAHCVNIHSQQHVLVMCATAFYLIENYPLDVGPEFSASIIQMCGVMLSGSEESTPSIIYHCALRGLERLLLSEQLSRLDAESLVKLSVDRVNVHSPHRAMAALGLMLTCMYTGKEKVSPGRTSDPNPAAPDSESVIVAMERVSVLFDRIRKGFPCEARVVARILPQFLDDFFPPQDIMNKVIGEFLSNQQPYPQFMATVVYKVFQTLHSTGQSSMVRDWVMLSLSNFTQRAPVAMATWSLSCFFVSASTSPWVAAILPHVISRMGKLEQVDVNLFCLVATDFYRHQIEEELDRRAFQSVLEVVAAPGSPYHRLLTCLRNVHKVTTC
Pf apPOL block = Pf-apPOL DNA polymerase inhibition; inhibition, % at 10 µM; AID 1794808; 0.25% of 210,000 active; Recombinant Pf-apPOL, molecular beacon fluorescence, 1.5 h
* hit, by the source's call. Rule as the data show it: active = inhibition above about 50%; inactive = the rest.

Screening O=C1CC(c2ccco2)CC2=C1C(c1ccccc1)C1=C(N2)c2ccccc2C1=O (configuration not stated) returned mHTT CaM bind 28.0 and Pf apPOL block -7.0.
O=C(CCc1nc2ccccc2n(Cc2c(F)cccc2Cl)c1=O)NCc1ccccc1 was read as mHTT CaM bind 55.0* and Pf apPOL block -6.8.
`Cc1ccccc1NC(=O)N1CC=C(c2cn(C(C)C)c3ncccc23)CC1` gave mHTT CaM bind 26.9 and Pf apPOL block -5.5.
COc1ccc(-c2nccc(C3CCCN(C(=O)Cc4ccc(F)cc4)C3)n2)cc1 (configuration not stated) was read as mHTT CaM bind 22.0 and Pf apPOL block 0.9.
For CCCCCCN1CCN(C2CN(Cc3cn(Cc4cc(C)cc(C)c4)nn3)S(=O)(=O)C2)CC1 (configuration not stated) the results were mHTT CaM bind -1.7 and Pf apPOL block -0.7.
`Cc1nc(SCC(=O)Nc2ccc(F)cc2F)[nH]c(=O)c1C` gave mHTT CaM bind -1.1 and Pf apPOL block -2.6.
For COc1ncccc1CN(C)C(=O)C1CCC1 the results were mHTT CaM bind -6.1 and Pf apPOL block 5.6.
C=CCn1c(N=Cc2ccc(Cl)cc2)nc2ccccc21 was read as mHTT CaM bind 1.0 and Pf apPOL block -0.2.
For O=[N+]([O-])c1ccc(N2CCN(S(=O)(=O)c3ccccc3)CC2)cc1SCc1ccco1 the results were mHTT CaM bind 98.3* and Pf apPOL block -8.9.
`O=C(CSc1nnnn1-c1ccccc1F)Nc1ccc2c(c1)OCCO2` gave mHTT CaM bind 4.0 and Pf apPOL block -5.0.
For CCOC(=O)N1CCN(C(=O)c2cc(-c3ccco3)[nH]n2)CC1 the results were mHTT CaM bind -9.7 and Pf apPOL block -5.5.
Screening COc1ccc(-n2nc3c(c2NC(=O)c2cccc(OC)c2OC)CS(=O)(=O)C3)cc1 returned mHTT CaM bind -2.0 and Pf apPOL block -4.0.
CCOc1cc(/C=C2\C(=O)NN(c3ccc(C)c(C)c3)C2=O)cc(Cl)c1OCC was read as mHTT CaM bind 63.0* and Pf apPOL block -2.0.
For Cc1ccc(C(=O)ON=C2C=CC(=NOC(=O)c3ccccc3Br)C=C2)cc1 the results were mHTT CaM bind 4.0 and Pf apPOL block -0.7.
Screening O=C1Nc2ccc(Cl)cc2[C@@](C#CC2CC2)(C(F)(F)F)O1 returned Pf apPOL block -2.6.
Screening CC(C)c1noc(C2CCCN2Cc2ccccn2)n1 (configuration not stated) returned mHTT CaM bind 56.8* and Pf apPOL block -5.3.
Screening O=C(c1cnccn1)N1CCC2(CC1)NC(=O)N(Cc1ccc(Cl)cc1)C2=O returned mHTT CaM bind 2.5 and Pf apPOL block -5.5.
For O=C1CCCC2=C1C(c1ccc3c(c1)OCO3)n1nc(-c3cccc(Cl)c3)nc1N2 (configuration not stated) the results were mHTT CaM bind 18.8 and Pf apPOL block -2.2.
O=C(O)C(CSCc1ccccc1)C(F)(F)F (configuration not stated) was read as mHTT CaM bind 0.0 and Pf apPOL block -2.5.
Screening COc1ccc(CNC(=O)C2CC(=O)N(CCc3c[nH]c4ccc(Cl)cc34)C2)cc1 (configuration not stated) returned mHTT CaM bind 73.6* and Pf apPOL block -0.4.
For O=S(=O)(NCCCc1nc2ccccc2[nH]1)c1ccc(Cl)cc1 the results were mHTT CaM bind -2.0 and Pf apPOL block -7.4.
For Cc1ccnc(NS(=O)(=O)c2ccc(C(C)(C)C)cc2)c1 the results were mHTT CaM bind 100.3* and Pf apPOL block -2.0.
`O=C(Cc1ccc(Cl)cc1)NC(c1ccccc1)c1ccccc1` gave mHTT CaM bind -4.4 and Pf apPOL block -2.3.
`Cc1ccc(N2NC(=O)/C(=C\c3ccc(O)c([N+](=O)[O-])c3)C2=O)cc1Cl` gave mHTT CaM bind 33.0 and Pf apPOL block 6.2.
`CC(C)(C)Oc1ccc(C(=O)N(Cc2ccc(F)cc2)C2CCOC(C)(C)C2)cc1` (configuration not stated) gave mHTT CaM bind 56.0* and Pf apPOL block 0.8.
Cc1ccc(C2CC(c3cccn3C)=NN2C(=O)CN(C)C(=O)C(C)C)cc1 (configuration not stated) was read as mHTT CaM bind 62.1* and Pf apPOL block -5.2.
O=C(CSc1nnc(-c2ccco2)c(-c2ccco2)n1)Nc1nccs1 was read as mHTT CaM bind 70.0* and Pf apPOL block 8.7.
For COc1cc(C2(c3ccc(O)c(OC)c3)C(=O)Nc3c(C)cc(Br)cc32)ccc1O the results were mHTT CaM bind 59.6* and Pf apPOL block 3.4.
For COc1ccc(C=C2Oc3c(ccc4c3CN(Cc3ccccn3)CO4)C2=O)cc1 the results were mHTT CaM bind 100.1* and Pf apPOL block -31.3.
COc1cccc(NC(=O)N2CCc3cn(C)c4cccc(c34)C2)c1 was read as mHTT CaM bind 13.9 and Pf apPOL block -3.5.
O=[N+]([O-])c1ccc2c(c1)CCN2 was read as Pf apPOL block -12.8.
For COc1ccc(NC(=O)N2CCOc3ccc(Cl)cc32)cc1OC the results were mHTT CaM bind 18.3 and Pf apPOL block -8.6.
For COCCN=C1Nc2ccccc2NC12CCCN(C(=O)Nc1ccc(OC)cc1)C2 (configuration not stated) the results were mHTT CaM bind 99.8* and Pf apPOL block -5.5.
For CC(C)C1C(=O)N(Cc2cn(CCC3OCCO3)nn2)CCS(=O)(=O)N1Cc1ccc(-c2ccc(F)nc2)cc1 (configuration not stated) the results were mHTT CaM bind 36.9 and Pf apPOL block 2.0.

Assay outcomes deposited in PubChem by University of Kansas High Throughput Screening Laboratory.
